Measurements published in ChEMBL document CHEMBL3988442, “University of Dundee, Small-Polar-MMV Screening Library” (2021).
Hit rate of the full screen: of about 48,000 compounds, about 13,000 (27%) showed an effect of 50% or more. This is one part of the list.

System: Wolbachia pipientis
Assay: Anti-Wolbachia Cell-Based Screen
Type: functional
Parameters: scale not given: in the data most compounds retested in dose-response had high values
Conditions: 5 µM

Row | Structure (SMILES) | Percent Effect
1 | O=C(O)C(F)(F)F.O=S(=O)(NC1CCC12CCN(CC1CC1)CC2)c1ccccc1 (stereo not drawn) | 2.266%
2 | O=C(NC1CCCCC1)N1C[C@@H]2OCCN(C(=O)c3ccco3)[C@@H]2C1 | 2.504%
3 | O=C(c1nc2c(s1)CCCN2C(=O)C1CC1)N1CCOCC1 | 0.08995%
4 | c1cnc(N2CCN(Cc3nnnn3C3CC3)CC2)nc1 | -20.27%
5 | Cc1ccnc(NC(=O)c2[nH]nc(C(C)C)c2Br)c1 | 97.23%
6 | NC(=O)C1CCN(C(=O)c2cccc(OCc3cscn3)c2)CC1 | -9.747%
7 | CCN1CC2(CCN(C(=O)C(C)Oc3ccc(F)cc3F)CC2)OC1=O (stereo not drawn) | -0.4228%
8 | O=C(NC[C@H]1OC[C@@H](NC2CCCCC2)[C@@H]1O)Nc1ccccc1 | 2.791%
9 | CC(=O)Cn1cc(C#N)c(=O)c2cc(Br)ccc21 | -39.25%
10 | CCCc1nc(C)c(CNc2nc(C)nc3oc(C)nc23)s1 | 10.41%
11 | CO[C@H]1CN(C(=O)c2cn3cc(C)ccc3n2)CC[C@@]12CCCO2 | 93.74%
12 | CCCOCCN1CCc2[nH]c(-c3ccc(OC)cc3)nc2C1 | 0.5641%
13 | Cc1cn2c(=O)c(-c3ccnc(N[C@@H]4CCOC4)n3)cnc2s1 | 101%
14 | CC1CCN(CCCNC(=O)Nc2cc3c(cc2Br)OCCO3)CC1 | -0.7212%
15 | COC(=O)c1cccc(C(=O)N(C)Cc2cccc(F)c2)c1 | 85.67%
16 | COc1ccc(Br)cc1CCC(=O)N1CCCC(O)C1 (stereo not drawn) | -4.291%
17 | CCCn1[nH]cc/c1=N\C(=O)CN1CCc2cnc(C(C)C)nc2C1 | 129.2%
18 | Cc1c(NC(=O)N(C)CCCc2cnn(C)c2)cnn1C | -9.365%
19 | CCc1ncc2c(n1)CN(CC(=O)NC1CCCCNC1=O)CC2 (stereo not drawn) | -10.76%
20 | CO[C@H]1C[C@@H](O)C12CCN(CCCOc1ccc(C(N)=O)cc1)CC2 | 113.2%
21 | Cc1nn(C)c(N(C)C)c1CNCc1ccc(Cn2cccn2)cc1 | 10.8%
22 | CN(c1ncc(C(N)=O)cc1Cl)C1CCC(c2ccccc2)CC1 (stereo not drawn) | -13.88%
23 | O=C(c1ccno1)N1CCOC[C@H](Oc2ccccc2)C1 | -14.73%
24 | Cc1cn2c(n1)CCC(NC(=O)CCC(F)(F)F)C2 (stereo not drawn) | 10.47%
25 | Cc1nc(-c2cnn(C)c2)sc1C(=O)NCc1ccc(C)n1C | -0.2397%
26 | CC(c1ccc(Cl)cc1)N1CCN(CCS(N)(=O)=O)CC1 (stereo not drawn) | -4.709%

Row | Structure (SMILES) | Percent Effect
27 | Cc1cc(N(C)C)nc(NC2CCc3nc(C)nn3C2)n1 (stereo not drawn) | 0.6524%
28 | CCc1nncn1CCNC(=O)Nc1ccc2c(c1)CCCO2 | -5.053%
29 | Cc1cc(CN(C)Cc2ccccc2N2CCCCC2)n[nH]1 | 185.5%
30 | CCCn1ncc(C(=O)NC2CCN(CC3CCCO3)CC2)c1C (stereo not drawn) | 2.131%
31 | O=C([C@@H]1COC[C@H]2CN(CC3CCCC3)C[C@H]21)N1CCOCC1 | -6.22%
32 | CCc1ccccc1OC1CN(C(=O)c2sccc2N)C1 | 9.804%
33 | CCn1cnnc1C1CCN(C(=O)c2ccc(C(=O)OC)s2)CC1 | -1.592%
34 | Cc1ccccc1CSc1nc(N)cc(N2CCOC(C(N)=O)C2)n1 (stereo not drawn) | 17.62%
35 | COCc1nnc(C(=O)N2CC(N3CCCCC3)C2)o1 | 110.5%
36 | Oc1ccccc1N1CCN(c2ncnc3sc4c(c23)CCNC4)CC1 | -35.6%
37 | C[C@@H]1CN(C(=O)CCCN2CCOCC2)C[C@@]1(O)C1CC1 | -18.09%
38 | CC(C)Cc1cc(C(=O)N2CCCN(c3ncccn3)CC2)[nH]n1 | -10.26%
39 | Cc1nnc2n1CCN(Cc1ncc(-c3ccc(Cl)cc3)o1)C2 | -13.18%
40 | Cn1cc(C2CC(=O)NC23CCN(CC2CC2)CC3)cn1.O=C(O)C(F)(F)F (stereo not drawn) | -10.6%
41 | O=C(C1CCOC1)N1CC2(CCN(c3ccccc3)C2)C1 (stereo not drawn) | 126.5%
42 | CCc1noc(CN(C)C(=O)C(C)(C)Oc2cccc(Cl)c2)n1 | 11.07%
43 | CC(=O)NCC(=O)N1CCC2(CC1)NC(=O)CC2c1cnn(C)c1 (stereo not drawn) | 117.4%
44 | CC(C(=O)NCC(C)(C)c1ccc2c(c1)OCCO2)n1cncn1 (stereo not drawn) | 97.81%
45 | c1cnnc(N2CCCC(NCc3ccc(-n4cncn4)cc3)C2)c1 (stereo not drawn) | -12.46%
46 | Cc1cccc(N(CC(=O)N2CCCCC2)Cc2ccno2)c1 | 2.857%
47 | c1cnc(NCC2Cn3nnc(-c4ccoc4)c3CO2)nc1 (stereo not drawn) | 9.551%
48 | CC(=O)N1CCS(=O)(=O)[C@@H]2CCN(S(=O)(=O)CC(C)C)CC[C@@H]21 | 8.105%
49 | CN(C)c1cc(CNC(=O)Nc2ccc(F)cc2)ccn1 | 2.745%
50 | CC(C)c1ncc2c(n1)CN(Cc1nc(-c3ccccn3)no1)CC2 | 114.4%
51 | CCN(CC)C(=O)CN(C)CCn1nc2ccccn2c1=O | 106.3%
52 | O=C(NCC1(O)COCCN(Cc2cccc(O)c2)C1)c1cnccn1 (stereo not drawn) | 119.9%

Row | Structure (SMILES) | Percent Effect
53 | Fc1ccc(-c2n[nH]cc2-c2ccnc(NCCN3CCCC3)n2)cc1 | 7.952%
54 | COC(=O)C1CN(Cc2ccn(-c3ccc(F)cc3)n2)CCO1 (stereo not drawn) | -3.694%
55 | CCN1CCCC(C)(C(=O)NCc2nccn2Cc2ccccc2)C1 (stereo not drawn) | 105.1%
56 | O=S(=O)(NCCc1nc(-c2cccnc2)n[nH]1)NCc1ccccc1 | -41.46%
57 | O=C(O)C(F)(F)F.O=C(c1cscn1)N1CCc2c(COCC3CC3)cncc2C1 | 89.35%
58 | CN(C)S(=O)(=O)N1CCC2(COCc3cnc(-c4ccccc4)nc32)C1 (stereo not drawn) | 7.187%
59 | CCOC(=O)N1CCc2ccccc2C12CCNCC2.Cl | 93.5%
60 | CN1CCN(c2ccc(NC(=O)c3cccs3)c(C(F)(F)F)c2)CC1 | -12.21%
61 | Fc1cnc(N2CC[C@@H]3O[C@H](COCc4ccccn4)CC[C@@H]32)nc1.O=C(O)C(F)(F)F.O=C(O)C(F)(F)F | -8.752%
62 | Cc1ccccc1SC1CCN(C(=O)[C@H]2[C@@H]3CNC[C@@H]32)CC1 | -39.6%
63 | CN(C)C(=O)c1cnn2c1OCCC2 | 85.82%
64 | O=C1CCc2cc(S(=O)(=O)NC(=O)c3ccc4c(c3)COC4)ccc2N1 | -36.98%
65 | COc1ccc(C(=O)NC2CCN(c3ncccn3)CC2)cc1F | 13.96%
66 | O=C(c1cccnc1Oc1ccccc1)N1CCCn2ncnc21 | 8.828%
67 | Cc1ccc(C)c(CSc2nnc(C(N)Cc3ccccc3)o2)c1.Cl (stereo not drawn) | 112.4%
68 | COc1cccc2c1N(Cc1noc(C(C)(C)C)n1)CCC2 | 5.292%
69 | COc1ccc(Cl)cc1CS(=O)(=O)CC(=O)N(C)Cc1ccccc1F | -1.573%
70 | Cc1cn(CC(=O)NC2CCC3(CC2)OCCO3)c2ccccc12 | -12.26%
71 | CCN1CCN(C(=O)c2cccc(CN3CCOCC3)c2)CC1 | 97.52%
72 | Cn1c(C2CCCN2C(=O)CN2CCCC2=O)nc2ccccc21 (stereo not drawn) | 0.4362%
73 | Cn1cc(CN2CC[C@H]3O[C@@H](C(=O)NC4CC4)CC[C@H]32)cn1.O=C(O)C(F)(F)F.O=C(O)C(F)(F)F | 2.978%
74 | CN(CC1CCOC1)c1ccc(Br)cn1 (stereo not drawn) | 73.32%
75 | CC[C@@H](CO)Nc1nccc(-c2cnc3sc(C)cn3c2=O)n1 | 82.9%
76 | COCC(C)Nc1ccc(-c2nc(Cc3ccc(F)cc3)no2)cn1 (stereo not drawn) | -40.71%
77 | CCOc1ncccc1C(=O)NCCN(CC)C1CC1 | -2.077%
78 | CCN(Cc1nnsc1Cl)C(C)c1ccc(C#N)cc1 (stereo not drawn) | 1.58%

Row | Structure (SMILES) | Percent Effect
79 | Cn1cccc1-c1cc(C(=O)N2CCCC2c2nccs2)[nH]n1 (stereo not drawn) | -11.21%
80 | CCN1CC(C(=O)NCc2nc(C3CCCCC3)no2)CC1=O (stereo not drawn) | -30.34%
81 | COc1nc(C)c(C(=O)N2CCN(c3ncccc3C)CC2)s1 | -23.23%
82 | CCN(CC1CCOC1)C(=O)CCc1nc(C(C)(C)C)no1 (stereo not drawn) | -1.689%
83 | Cc1nc(N)cc(C2CCN2CCC(N)=O)n1 (stereo not drawn) | 67.17%
84 | O=C(c1nc(=O)[nH][nH]1)N1CCC2(CCCCC2)C1 | -9.423%
85 | COc1cc(C(=O)N2CCC(c3n[nH]c(C4CC4)n3)CC2)ccc1C | 15.65%
86 | Cc1nc(O)c2nnn(C[C@H]3CCCN3C(=O)c3cccs3)c2n1 | 86.95%
87 | Cc1cc(C(=O)N2CCCCC2c2nc(C)cs2)[nH]n1 (stereo not drawn) | 5.063%
88 | CC(C)Nc1n[nH]c2nc(C3CCN(C(=O)c4ccccn4)C3)ccc12 (stereo not drawn) | 75.7%
89 | CN(Cc1ccccc1Cl)C(C(=O)O)c1ccc(F)c(CO)c1 (stereo not drawn) | -0.8463%
90 | Cn1cc(C(=O)N2CCCC2CCc2ccccc2)cn1 (stereo not drawn) | 11.22%
91 | CC(O)(CCc1ccccc1)CNC(=O)c1cccs1 (stereo not drawn) | -8.464%
92 | Cc1nc(C)c(C(=O)N2CCc3c(C)cccc32)o1 | -0.835%
93 | Cc1cn2c(n1)CCC(NC(=O)c1cncnc1C)C2 (stereo not drawn) | 122.4%
94 | Cc1nn2c(NCC(=O)NC3CC3)cc(-c3ccccc3)nc2c1C | 7.066%
95 | c1ccc(Cn2ccnc2CN2CCCC2c2noc(C3CC3)n2)cc1 (stereo not drawn) | 9.89%
96 | O=S(=O)(c1ccc(Cl)cc1)N1CCC(OCc2ccccn2)C1 (stereo not drawn) | -17.23%
97 | Cc1cncc(C2CCCN2CCO)n1 (stereo not drawn) | 153.6%
98 | Cc1nc(C)c(CC(=O)N2CCC(Oc3ccccc3)CC2)c(=O)[nH]1 | 3.027%
99 | COCC(=O)N1CCCC2(CCN(c3ccccc3)C2=O)C1 (stereo not drawn) | -10.31%
100 | CN(C)c1nccnc1C1CCCN(c2cnccn2)C1 (stereo not drawn) | 115.4%
101 | Cc1ccc(NCCCNC(=O)NCC2CCS(=O)(=O)C2)nc1 (stereo not drawn) | 4.563%
102 | Cc1cccc(CN2CCc3onc(Cn4cccc4)c3C2)n1.O=C(O)C(F)(F)F | 93.67%
103 | O=C(c1nc(=O)[nH][nH]1)N1CCCC(c2cc(C(F)(F)F)[nH]n2)C1 (stereo not drawn) | -1.931%
